The values that follow come from ChEMBL document CHEMBL3433997, “St. Jude Leishmania screening dataset” (2016).

Holding throughout (assay type): functional
Assay [1] addresses Solute carrier family 2, facilitated glucose transporter member 1 (Homo sapiens) (UniProt P11166). Kind of assay: ST_JUDE_LEISH: Cytotoxicity at 2uM final concentration against transgenic Leishmania Mexicana promastigotes LmGLUT1 that are glucose transport deficient and complemented with the human glucose transporter GLUT1. Activity is measured by DNA content using SYBR green in vitro.

Assay [2] deals with Hexose transporter 1 (Plasmodium falciparum) (UniProt O97467). Description: ST_JUDE_LEISH: Cytotoxicity at 2uM final concentration against transgenic Leishmania Mexicana promastigotes LmPfHT that are glucose transport deficient and complemented with the Plasmodium falciparum hexose transporter. Activity is measured by DNA content using SYBR green in vitro.
Assay [3] deals with Glucose transporter (Leishmania mexicana) (UniProt O61059). Kind of assay: ST_JUDE_LEISH: Cytotoxicity at 2uM final concentration against transgenic Leishmania Mexicana promastigotes LmGT2 that are glucose transport deficient and complemented with the L. Mexicana glucose transporter 2. Activity is measured by DNA content using SYBR green in vitro.

Solute carrier family 2, facilitated glucose transporter member 1 (Homo sapiens), sequence (P11166 whole entry): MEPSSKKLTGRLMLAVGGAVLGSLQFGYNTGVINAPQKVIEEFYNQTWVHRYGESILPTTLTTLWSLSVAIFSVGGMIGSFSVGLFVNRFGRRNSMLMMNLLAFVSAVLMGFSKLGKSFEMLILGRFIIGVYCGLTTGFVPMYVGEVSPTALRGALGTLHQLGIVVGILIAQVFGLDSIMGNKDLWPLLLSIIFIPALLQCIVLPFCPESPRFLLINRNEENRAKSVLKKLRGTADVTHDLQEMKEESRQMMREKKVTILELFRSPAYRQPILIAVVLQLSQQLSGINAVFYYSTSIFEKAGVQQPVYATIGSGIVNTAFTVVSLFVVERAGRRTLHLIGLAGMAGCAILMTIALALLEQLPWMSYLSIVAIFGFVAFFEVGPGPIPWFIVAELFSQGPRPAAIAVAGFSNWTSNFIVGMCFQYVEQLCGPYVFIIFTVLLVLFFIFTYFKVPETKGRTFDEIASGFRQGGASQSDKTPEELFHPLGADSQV

For orientation: inhibition means the change of the read-out against control, counted positive when it falls. Consider `CCN(CC)CCCC(C)Nc1c(-c2ccc(Br)cc2)cnc2ccccc12` (stereo unspecified), for which the inhibition in assay [1] stood at 57.5%; in assay [2] it was 14.4%; in assay [3] it was 3.73%.

Consider `Cc1csc(-c2ncc(OC[C@@H](N)Cc3ccccc3)cc2-c2ccc3[nH]nc(C)c3c2)c1`, for which the inhibition in assay [1] is 2.54%; in assay [2], 0.85%; in assay [3], -0.58%.

As to `CN(C)c1cccc(-c2cnc3ccc(NCc4cccc(Cl)c4)nn23)c1`, the inhibition in assay [1] worked out at 1.27%; in assay [2], 2.01%; in assay [3], 1.77%.

Consider `CCCS(=O)(=O)N1CCC(CO)(Cc2ccccc2C(F)(F)F)CC1`, for which the inhibition in assay [1] worked out at 2.81%; in assay [2] it was 3.09%; in assay [3], 2.87%.

Turning to `COc1cccc(OC)c1C(=O)N1CCC2(CC1)C(=O)N(CC(=O)NC1CCCCC1)CN2c1ccccc1`, the inhibition in assay [1] is 0.35%; in assay [2] it was 4.45%; in assay [3], 3.89%.

Consider `CSc1c(CNCCCNc2cc(=O)c3ccccc3[nH]2)[nH]c2ccccc12`, for which the inhibition amounted to 5.89% in assay [1], 4.28% in assay [2] and 4.96% in assay [3].

Take `COc1cc(Nc2nccc(N3CCC(NC(=O)C4COc5ccccc5O4)C3)n2)cc(OC)c1OC` (stereo unspecified): the values for the inhibition in assay [1], in assay [2] and in assay [3] were 2.77%, 1.3% and 2.12%, respectively.

Consider `CCCNCc1ccc(-c2ccc(CNC3Cc4ccccc4C3)cc2)nc1`, for which the inhibition is -0.04% in assay [1], 2.5% in assay [2] and 1.53% in assay [3].

With `COc1ccc(-c2cc3ncn(CC(=O)N4CCN(c5cccc(OC)c5)CC4)c(=O)c3s2)cc1`, the inhibition came out at 2.19% in assay [1], 3.48% in assay [2] and 2.45% in assay [3].

Turning to `Cc1ccc([N+](=O)[O-])cc1NC(=O)N(CC(O)c1ccccc1)C1CCCCC1` (stereo unspecified), the inhibition in assay [1] stood at 1.93%; in assay [2], 2.61%; in assay [3], 2.38%.

On to `CN(/N=C/c1ccc(Cl)cc1)c1nc(NCCc2ccc(O)cc2)nc(N2CCNCC2)n1`, for which the inhibition in assay [1] is 7.69%; in assay [2], 6.81%; in assay [3], 6.34%.

In the case of `Nc1ccnc(N2CCC(CCOc3cc(C(F)(F)F)nc4c(C(F)(F)F)cccc34)CC2)c1`, the inhibition in assay [1] worked out at 25.6%; in assay [2], 43.4%; in assay [3], 10.2%.
